The values below come from PubChem BioAssay AID493208 (National Center for Advancing Translational Sciences (NCATS), 2011).

The structures appear in SMILES notation. Out of some 44,000 compounds screened, about 340 (0.77%) were called active. Inconclusive results (about 5%) are left out. The full list was thinned out, with actives kept by preference. Unmarked numbers belong to inactive results. Calls follow the shape of the dose curve; as a rule, active = well fitted inhibition curve with a large enough effect; inconclusive = small, poorly fitted or top-dose-only effect; inactive = flat fitted curve, though single readings scatter.
Potency is read from the fitted curve at half-maximal effect.

The assay in a line: Acumen qHTS Assay for Inhibitors of the mTORC1 Signaling Pathway in MEF (Tsc2-/-, p53-/-) Cells: Sytravon. Also: nearly all actives have a fitted effect of over 50% in size. The note with it: phospho-rpS6 immunofluorescence/PI, 24 h; series mostly up to 38.3 µM; activity change, negative = inhibition: at the top concentration. An excerpt: NIH Molecular Libraries Probe Production Centers Network [MLPCN] NIH Chemical Genomics Center [NCGC] MLPCN Grant: NS059428-01 Assay Submitter (PI): Blenis, John; Hoffman, Greg; Harvard University NCGC Assay Overview: The mammalian target of rapamycin (mTOR) is an intracellular serine/threonine kinase Aberrant regulation of mTOR signaling plays a causative role in a number of human diseases, including cancer, benign tumors such as lymphangioleiomyomatosis (LAM) and Tuberous Sclerosis Complex (TSC), and metabolic diseases such as diabetes and obesity. This project aims to identify inhibitors of ribosomal protein S6 (rpS6) phosphorylation. The phosphorylation of rpS6 is a key event downstream of mTOR activation. The assay uses a phospho-specific antibody of phospho-rpS6 to detect inhibitors of mTOR activation. Mutations in the Tsc1 and Tsc2 genes are the underlying genetic lesions responsible for TSC, causing constitutive activation of the mTORC1 pathway and leading to profound effects on cell metabolism. Aberrant metabolism in cancer has recently received significant attention as a target to develop therapeutic agents in the treatment of cancer.1 As Tsc2-/- cells have lost the ability to respond to energy and growth factor deprivation, these cells are unable to properly down regulate cellular biosynthetic processes in response to metabolic stress, and are thus extremely sensitive to glucose deprivation-induced death.2 A central goal of this project is to explore the unique cell survival and metabolic properties of cells with Tsc1 or Tsc2 by screening for compounds that selectively target the Tsc2-/- MEFs by screening both Tsc2-/- and WT MEF cell lines. We hope to better understand these aspects of TSC physiology in order to exploit them for therapeutic benefit.
NCGC Acumen Assay Protocol Summary: For quantitative high throughput analysis of mTORC1 signaling, we developed a cell-based assay for immuno-fluorescence based detection of rpS6 phosphorylation on the Acumen Explorer that will be used a platform for the primary small molecule screen. Mouse embryonic fibroblasts (MEFs) are cultured in 1536-well plates using DMEM + 10% FBS. Twenty-four hrs after plating, test compounds (solubilized in DMSO) are delivered and incubated with the cells for 24 hrs at 37 degree Celsius. Following the incubation, media with compound is aspirated and the cells are fixed in 4% paraformaldehyde (PFA) containing PBS + 0.2% TX-100. Next, PFA is aspirated, cells are washed two times with PBS plus 0.2% TX-100 and the cells are blocked for 1 hr at room temperature (blocking buffer: LiCOR Blocking Buffer plus 0.2% TX-100). […] Cells are washed two times with PBS plus 0.2% TX-100, and stained with 10 uM propidium iodide (PI) for 20-25 minutes for cell number measurement (1:500 dilution of Hoescht staining is also added for IN Cell imaging). The plates are scanned on the Acumen Explorer laser scanning instrument (TTP Labtech) using the 488nm laser for simultaneous excitation of the Alexa-488 and PI. […] The normalized phospho-S6 staining is calculated as the ratio of the integrated Alexa 488 intensity divided by the integrated PI intensity for the single concentration rapamycin control (7.5 nM) and DMSO columns. […] Inhibition of the pathway is defined based on the normalized phospho-S6 intensity in rapamycin treated cells. Active cells are defined as those with a normalized phospho-S6 staining above this threshold, and each treatment is reported as the % positive cells in the well, where thresholds are defined by selecting wells with the highest and lowest signal and differentiating between the % non-active and % active populations. In addition to the pathway specific phospho-S6 endpoint, the number of PI stained cells from the Acumen is recorded as a measure of cell viability. The primary screen was performed with a MEF cell line in a defined genetic background, Tsc2-/-, p53-/- cell line stably transfected with an empty vector control (Tsc2-/- MEF).
(In qHTS, concentration-response curves come from the screen itself.)
Regarding `CCOc1ccc(C2C(C(=O)Nc3ccc(Cl)cc3)=C(C)Nc3nc(C(F)(F)F)nn32)cc1` (stereo not drawn), the Potency is 5.85 µM (active).
For `CCOc1cc(C(=O)NCCc2csc3nc(-c4ccc(C)cc4)nn23)cc(OCC)c1OCC`, the “activity change, negative = inhibition” value is -0.174%.
Consider `CCOc1cc(-c2nnc(SCC(=O)NC3CCCC3)nc2-c2ccc(OC)c(OCC)c2)ccc1OC`, for which the “activity change, negative = inhibition” value was 0.0507%.
Still for that read-out and setting: with `COc1ccc(Cl)cc1NC(=O)CSc1nc(-c2cccs2)cc(C(F)(F)F)n1` the figure was 12.9%.
Still for that read-out and setting: with `COc1cc(OC)cc(-c2nc3nc(C)c(CCC(=O)Nc4ccccc4)c(C)n3n2)c1` the figure was 2.09%; with `COc1ccc(C(=O)Nc2nonc2-c2ccc(OC)c(OC)c2)cc1Cl`, -29.4%.
In the case of `CCc1ccc(CNCc2c(C(=O)O)n(Cc3ccc(F)cc3Cl)c3cc(OC)ccc23)cc1`, the “activity change, negative = inhibition” value is 1.29%.
On the same count and under the same terms, with `Cn1c(=O)c(C(=O)O)nn(-c2ccccc2)c1=O` the figure was 11.1%.
Same read-out and setting: with `CCSc1ncc(Cl)c(C(=O)Nc2cc(C)ccc2C)n1` the figure was 5.83%; with `COc1ccc(-c2nc(S(=O)(=O)c3ccccc3)c(N3CCCCC3)o2)cc1`, -13.1%; with `COc1ccc(OCCn2cc(C(=O)C3CCCCC3)c3ccccc32)cc1`, 0.18%.
Same read-out and setting: in the case of `CCc1ccc(CNC(=O)c2cc3c(=O)n(CC)c4ccccc4c3s2)cc1` it was -7.38%; in that of `O=C(CSc1oc(-c2ccc(F)cc2)nc1S(=O)(=O)c1ccc(Br)cc1)NC1CCCCC1`, 4.26%.
`Cc1ccc(C(=O)CC2(O)C(=O)N(CCc3ccccc3)c3ccc(Br)cc32)cc1` (stereo not drawn): the “activity change, negative = inhibition” value is -4.49%.
On to `COc1cc(Nc2nc(-c3ccc(OC)c(OC)c3)nc3ccccc23)cc(OC)c1`, for which the Potency was 16.5 µM (active).
For the compound `Cc1nc2ccccn2c(=O)c1NC(=O)c1c(F)cccc1F`, the “activity change, negative = inhibition” value is -4.9%.
Turning to `Cc1nn2c(=O)cc(COC(=O)CNC(=O)c3ccc(F)cc3)nc2s1`, the “activity change, negative = inhibition” value was -6.97%.
Same read-out and setting: with `Cc1ccc2nc(/C(C#N)=C/c3ccc(-c4ccc(C(=O)OC(C)C)cc4)o3)[nH]c2c1` the figure was -18.9%; with `CCOc1ccc(NC(=O)c2ncoc2-c2ccco2)cc1`, 0%; with `CCOc1ccc(Nc2c(S(=O)(=O)c3ccccc3)cnc3ccccc23)cc1`, -1.31%.
Same read-out and setting: with `COc1ccc(-n2c(SCC(N)=O)nc3c(oc4ccccc43)c2=O)cc1` the figure was -0.0565%.
Same read-out and setting: with `O=c1cc(-c2ccccc2)n2c(SCc3ccccc3)nnc2[nH]1` the figure was 0.0486%.
`CCN(CCCNC(=O)c1cc2c(=O)n(CC)c3ccccc3c2s1)Cc1ccccc1`: the Potency was 18.5 µM (active).
With `CCCCOc1ccc(CN2C(=O)C(=O)c3cc(Br)cc(C)c32)cc1OC`, the Potency is 9.27 µM (active).
As to `CCOc1ccc(N(Cc2ccccc2)C(=O)c2nc(S(C)(=O)=O)ncc2Cl)cc1`, the Potency was 0.736 µM (active).
`Cc1cccc(NC(=O)C2CCN(S(=O)(=O)c3c(C)noc3/C=C/c3ccco3)CC2)c1`: the “activity change, negative = inhibition” value is 2.87%.
The same measure, in the same setting: in the case of `O=C(C1CCCN(S(=O)(=O)c2cccc3nonc23)C1)N1CCN(c2ccccc2F)CC1` (stereo not drawn) it was -2.91%.
Same read-out and setting: with `CCOc1ccc(-n2c(SCC(=O)NCc3ccccc3)nc3n[nH]c(C)c3c2=N)cc1` the figure was -12.4%.
The same measure, in the same setting: in the case of `Cc1ccc(S(=O)(=O)c2nnn3c2nc(N2CCN(c4ccccc4F)CC2)c2cc(Cl)ccc23)cc1C` it was -0.0789%.
On to `COc1ccc(CNC(=O)CSCc2nc(-c3ccccc3F)oc2C)cc1`, for which the “activity change, negative = inhibition” value is -10.3%.
Same read-out and setting: in the case of `CCc1cccc(NC(=O)Cn2nc(CC)n3c(cc4cc(C)ccc43)c2=O)c1` it was -12.5%.
Regarding `Cc1cccc(NC(=O)N2CCC(CN3CCc4ccccc4C3)CC2)c1C`, the “activity change, negative = inhibition” value is -13.6%.
Same read-out and setting: with `COCCNC(=O)CSc1nc(-c2ccccc2)[nH]c1-c1ccc(C)cc1` the figure was -5.91%; with `CCOc1ccccc1NC(=O)CSc1ncc(S(=O)(=O)c2ccc(C(C)(C)C)cc2)c(=O)[nH]1`, 1.68%.
Turning to `CN1CCN(C2(CNC(=O)COc3ccc(C(C)(C)C)cc3)CCCCC2)CC1`, the Potency was 8.26 µM (active).
Consider `CCCCOC(=O)CSc1ncnc2sc3c(c12)CCC(C)C3` (stereo not drawn), for which the “activity change, negative = inhibition” value was -0.119%.
With `O=C(Nc1ccccc1Cl)N1CCC(CN2CCCCC2)CC1`, the “activity change, negative = inhibition” value is -6.23%.
With `Cc1ccc(OCCSc2nc(C)c(Cc3ccccc3)c(=O)[nH]2)cc1`, the “activity change, negative = inhibition” value was -0.78%.
Take `CCOc1ccc(CNCc2c(C(=O)O)c(C)n(Cc3cccc(OC)c3)c2C)cc1OC`: the “activity change, negative = inhibition” value is 0.48%.
Same read-out and setting: in the case of `Cc1cccc(CCNC(=O)c2ccc3c(c2)nc2n3CCC(C)C2)c1` (stereo not drawn) it was 4.15%; in that of `CC(C)CCN(C(=O)Nc1ccc(Cl)c(Cl)c1)C(C)c1cccs1` (stereo not drawn), 0%.
For `Cn1nnnc1SCCNCc1ccc(Cl)c(Cl)c1`, the “activity change, negative = inhibition” value is -5.71%.
On the same count and under the same terms, in the case of `Cc1ccc(S(=O)(=O)c2cn(Cc3ccccc3)c3cc(N4CCCC4)c(F)cc3c2=O)c(C)c1` it was -7.49%; in that of `CCCCSc1ncnc2c1sc1nc(N3CCOCC3)c3c(c12)CCCC3`, 6.37%.
In the case of `Cn1nnnc1SCCCNCc1cccc(OCc2ccc(Cl)cc2)c1`, the Potency is 18.5 µM (active).
Turning to `COc1ccccc1-c1noc(CSc2nnc(-c3ccccc3)n2-c2ccc(C)c(C)c2)n1`, the “activity change, negative = inhibition” value was -10.2%.
For `Cc1ccc(Cn2c(=O)n(CCCC(=O)NCc3ccccc3Cl)c(=O)c3ccccc32)cc1`, the “activity change, negative = inhibition” value is 5.87%.
Still for that read-out and setting: with `Cc1cccc(CNC(=O)c2cnc3sc(N4CCCCC4)nn3c2=O)c1` the figure was 8.89%.
